Values joined by “and” are separate entries in the source; they are usually repeats but may differ in a detail not shown here. Equal entries are not always repeated. Screen size: about 16,000 compounds; about 5,800 (36%) were called active. Inconclusive results (about 23%) are left out. Calls come from the whole dose curve; as a rule, active = well fitted curve in the direction sought with a large enough effect; inconclusive = small, poorly fitted or top-dose-only effect, or effect the other way; inactive = no such curve, though single readings can be large or run the other way. Some of the results follow. A structure can be active in one record and inactive in another.
Molecular target: Cytochrome P450 2C19 (Homo sapiens) (UniProt P33261)
Assay: Cytochrome panel assay with activity outcomes
Conditions: recombinant CYP, pro-luciferin dealkylation, luminescence, p450-cyp2c19; series mostly up to 57.1 µM; activity, negative = inhibition: at the top concentration
% is set by controls: 0 for no effect and ±100 for the full control effect.

Cytochrome P450 2C19 (Homo sapiens), sequence (P33261 whole entry, looked up): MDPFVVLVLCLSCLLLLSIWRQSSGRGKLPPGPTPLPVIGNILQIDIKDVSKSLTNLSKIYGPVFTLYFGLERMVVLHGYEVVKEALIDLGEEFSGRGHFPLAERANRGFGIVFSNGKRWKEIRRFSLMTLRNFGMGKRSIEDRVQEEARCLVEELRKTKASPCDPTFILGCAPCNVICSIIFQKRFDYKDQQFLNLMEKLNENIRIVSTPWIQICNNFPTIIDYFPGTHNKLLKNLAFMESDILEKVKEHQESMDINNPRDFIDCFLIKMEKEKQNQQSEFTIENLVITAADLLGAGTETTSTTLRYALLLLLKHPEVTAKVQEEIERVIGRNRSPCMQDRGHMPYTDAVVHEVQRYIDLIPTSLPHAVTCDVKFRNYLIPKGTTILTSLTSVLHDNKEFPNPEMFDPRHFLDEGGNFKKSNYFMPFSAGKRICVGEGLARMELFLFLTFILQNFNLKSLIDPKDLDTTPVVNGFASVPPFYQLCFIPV

Structure (SMILES)	AC50	activity, negative = inhibition
Brc1ccc(-c2nnc(-c3cccc(Br)c3)o2)cc1		-11.7% (inactive)
O=S(=O)(c1ccccc1)N1CCCC1c1nc2ccccc2s1 (stereo not given)	4.47 µM (active)	
COc1ccc(-c2nnc(-c3cccnc3)o2)cc1	17.8 µM (active)	
c1ccc(/C(=N/Nc2nc3ccccc3s2)c2ccccn2)cc1		-42.9% [at 11.4 µM] (inactive)
Cc1cccc(C)c1NC(=O)CS(=O)CC(=O)Nc1ccc(F)cc1F (stereo not given)		-53.4% (inactive)
COC(=O)C/C=C\[C@@H](C)[C@@H]1C=C[C@H](OC(C)=O)[C@H](COC(C)=O)O1		16.3% [at 11.4 µM] (inactive)
CN(Cc1ccco1)c1ncnc2ccc(-c3cccc(NS(C)(=O)=O)c3)cc12	7.94 µM (active)	
Nc1ccc(S(=O)(=O)Nc2ccc(Cl)nn2)cc1		9.31% [at 25.6 µM] (inactive)
COc1ccc(NC(=O)N2CC3(CCN(C(=O)c4ccco4)CC3)C2)cc1		-32.6% (inactive)
COc1ccc(CCNC(=O)CCCCCN2C(=O)c3ccccc3C2=O)cc1	2.51 µM (active)	
CCOc1ccccc1NC(=O)C(=O)NCC1CCCN1CC (stereo not given)		-28.1% (inactive)
COc1ccc(N2CCN(c3nc(Nc4ccc(F)cc4)nc(OC)n3)CC2)cc1	inactive	
Cc1cc(C(=O)N[C@@H](c2ccccc2)[C@]2(C)C[C@H]2[C@@H](C)C(=O)Nc2ccc3ccccc3c2)n(C)n1	10 µM (active)	
O=c1[nH]c(SCc2c(Cl)c(Cl)c(Cl)c(Cl)c2Cl)nc(=S)[nH]1		-28.6% [at 11.4 µM] (inactive)
CC(=O)N[C@@H](C(=O)O)C(C)(C)SN=O	inactive	
O=C(c1ccc(F)cc1)C1CCN(CCCCc2ccccc2)CC1		-26% (inactive)
Cn1cccc1C(=O)N1CCC2(CCCN(c3ccccc3)C2)CC1	7.94 µM (active)	
Cc1nc2cnc(N3CCN(C)CC3)nc2n(Cc2cccs2)c1=O		-6.25% (inactive)
Oc1ccc(Cn2cc[nH]c2=S)cc1		5.78% (inactive)
N=C1SCC(=O)N1c1nc(-c2ccccc2)cs1	inactive	
C=CCn1c(=O)c2c(nc(-c3ccc(S(=O)(=O)O)cc3)n2C)n(C)c1=O		21.2% (inactive)
CCOc1ccc(N2C(=O)C3C4C=CC(CC4)C3C2=O)c([N+](=O)[O-])c1 (stereo not given)	3.98 µM (active)	
CCC(Sc1nc2n[nH]c(C)c2c(=N)n1-c1cccc(Cl)c1)C(=O)NCCOC (stereo not given)	10 µM (active)	
CCNCc1cc(OCC)c(OCC(=O)NCCc2ccccc2)cc1Cl	1.58 µM (active)	

Structure (SMILES)	AC50	activity, negative = inhibition
Cc1cc(C(C)(C)C)c(OCCCN2CCOCC2)c(C(C)(C)C)c1		-2.67% [at 11.4 µM] (inactive)
COc1ccc(N(CC(=O)NCc2cccc(OC)c2)S(=O)(=O)c2c(C)noc2C)cc1	2 µM (active)	
CCOC(=O)NC(=O)CSc1nc2ccc(OCC)cc2[nH]1	14.1 µM (active)	
O=[N+]([O-])c1cc(F)c(N2CCOCC2)cc1N1CCCCC1	3.98 µM (active)	
O=c1c2ccccc2nc2n1C(CSCc1cccc(C(F)(F)F)c1)CS2 (stereo not given)	0.251 µM (active)	
C/C(CC(=O)Nc1cc(C)ccn1)=N\NC(=O)COc1cccc(C)c1	25.1 µM (active)	
N[C@@H](C(=O)O)c1ccc(C(=O)O)c(C(=O)O)c1	316 nM (active) and inactive and 3.16 µM (active)	
O=C(O)C[C@H](Cc1ccc2c(c1)OCO2)C(=O)O		-29% [at 11.4 µM] (inactive)
COC(=O)N1CCC2(CCCN(c3ccc(-c4ccccc4)cc3)C2)CC1		-24.4% (inactive)
COCC(=O)N1CCC2(CC1)CN(Cc1ccc(C#N)cc1)C2		24.8% (inactive)
O=C1NC(c2ccccc2)=NC1(NS(=O)(=O)c1ccccc1)C(F)(F)F (stereo not given)		9.27% (inactive)
CC1(C)CC(=O)C2=C(C1)Nc1cc3c(cc1C2c1ccc(F)cc1)OCO3 (stereo not given)	4.47 µM (active)	
COC(Cc1nnc(SC)n1-c1ccc(Cl)cc1)OC		-9.57% (inactive)
CCCCCCCNS(=O)(=O)c1cccc2c(Cl)cccc12	0.126 µM (active)	
CC(C)NC(=O)N1CC[C@@]2(CCCN(C(=O)c3csnn3)C2)C1		26.7% (inactive)
Cn1c(=O)c(CCc2ccccc2)nc2cnc(Nc3ccccc3)nc21	15.8 µM (active)	
COc1cc(OC)c2c(c1)C(=O)c1cc(OC)cc(OC)c1C2=O		-6.51% (inactive)
CC(=C/c1ccccc1)/C=N/n1cnnc1	0.355 µM (active)	
COc1cc(C2C(C#N)=C(N)OC3=C2C(=O)CCC3)cc(OC)c1OC(=O)N1CCOCC1 (stereo not given)		24% (inactive)
c1ccc(Nc2nc(-c3ccc4c(c3)OCO4)nc3ccccc23)cc1	3.16 µM (active)	
Cc1cccc(N(CC(=O)NCCSCc2ccco2)S(=O)(=O)c2ccccc2)c1	2.51 µM (active)	
CCOc1ccc(N/N=C(/C#N)C(N)=O)cc1	4.47 µM (active)	
O=C(O)[C@@H](c1ccccc1)[C@@H](C(=O)O)c1ccccc1		8.57% [at 11.4 µM] (inactive)
CCNc1ncc2nc(-c3cc(F)cc(F)c3)c(=O)n(CCOC)c2n1		-41.4% (inactive)

Structure (SMILES)	AC50	activity, negative = inhibition
Cc1cc([N+](=O)[O-])c(C)c(Br)c1C		8.85% [at 11.4 µM] (inactive)
CC(=O)NCCNc1nc(-c2ccccc2Cl)nc2ccccc12	3.98 µM (active)	
CN(C)CCn1c(C(=O)O)cc2ccccc21		31.4% (inactive)
Cc1ccc2ccccc2c1CSc1nc(N)nc2c1ncn2CC(C)C	3.98 µM (active)	
CCCN(CCC)C[C@@H]1CCCCN1CCNC(=O)N1c2ccccc2C(=O)Nc2cccnc21	7.94 µM (active)	
CCOc1ccc(NC(=S)N(Cc2ccc(N(C)C)cc2)Cc2ccco2)cc1	1.58 µM (active)	
C[C@H]1CN(S(=O)(=O)c2cccc3cnccc23)CCN1		-17.5% (inactive)
COCCNc1ccnc(-c2c(C)noc2C)n1		-17.2% (inactive)
COCCOC(=O)C1=C(C)NC(=O)N(C(C)=O)C1c1ccc(Cl)cc1 (stereo not given)	3.55 µM (active)	
COc1ccc(Oc2ncc3nc(CCc4ccccc4)c(=O)n(C4CC4)c3n2)cc1	1.58 µM (active)	
CC(=O)N=c1sccn1CC(=O)c1ccc([N+](=O)[O-])cc1	10 µM (active)	
CC(C)COCC1CC2(CC(C)(c3csc(N)n3)OC2=O)C(=O)O1 (stereo not given)	15.8 µM (active)	
CCOC(=O)N1N=C(c2ccccc2)CC1(O)C(F)(F)F (stereo not given)	15.8 µM (active)	
CC(C)=C[C@H]1[C@@H](C(=O)Oc2ccccc2C(C)C)C1(C)C	1.26 µM (active)	
Cc1ccc(CS(=O)(=O)CCC(=O)NCc2ccccn2)cc1		-22.8% (inactive)
Cc1cc2ccccc2n1CCNC(=O)C1CCCC1	1.26 µM (active)	
CCOC(=O)C1=C2SCC(=O)N2C(N)=C(C#N)C1	14.1 µM (active)	
O=C(NC1CCCC1)c1cccnc1N1CCCCCC1	8.91 µM (active)	
COc1ccc(C(=O)N2CCC3(CCCN(Cc4ccncc4)C3)CC2)cc1		-36.4% (inactive)
CN(CCC#N)C(=O)c1ccc(CNS(=O)(=O)c2ccc(F)cc2)cc1	17.8 µM (active)	
COC(=O)c1sccc1-c1ccc(C(=O)Nc2cccnc2)o1	3.16 µM (active)	
O=c1c2c(-c3cccs3)csc2[nH]c(=S)n1-c1ccccc1	10 µM (active)	
C[C@@]1(C(NC(=O)c2ccc(-c3ccccc3)cc2)c2ccc(Cl)cc2)C[C@H]1C1CCCCC1 (stereo not given in full)	inactive	
FC(F)(F)c1cc(Sc2ccccc2)nc(-c2ccccn2)n1		-107% (inactive)

Structure (SMILES)	AC50	activity, negative = inhibition
CCC[C@@H]1C[C@@]1(CCC)C(NS(=O)(=O)c1cccc2cccnc12)c1ccc(Cl)cc1 (stereo not given in full)	3.16 µM (active)	
COc1ccc(/C=C/C(=O)Oc2cccc(/C=N/NC(=O)COc3c(C)cccc3C)c2)cc1		-25% (inactive)
CC(C)CO/N=C1/C[C@@H](O)[C@@H](O)[C@@H]2[C@@H]3C(=O)N(C[C@@H]4CCCO4)C(=O)[C@H]3CC[C@H]12		24.8% [at 11.4 µM] (inactive)
Cc1c(Cl)c([N+](=O)[O-])nn1Cc1ccc(C(=O)N/N=C\c2cc(Cl)ccc2O)o1	1.78 µM (active)	
C=CCOC(=O)/C(=C\c1cccc2ccccc12)NC(=O)c1ccccc1	0.398 µM (active)	
O=C(c1ccco1)N1CCC[C@@]2(CCN(c3ccncc3)C2)C1		-25.6% (inactive)
O=C(/C=C\c1ccc2c(c1)OCO2)c1ccc(F)cc1	1 µM (active)	
COC(=O)C/C=C\[C@@H](C)[C@@H](/C=N\OC[C@@H](O)[C@H]1O[C@H]2OC(C)(C)O[C@H]2[C@@H]1O)NS(=O)(=O)c1ccc(C)cc1		-25.2% [at 11.4 µM] (inactive)
CCC/C=C(\CCC)C(NC(=O)c1ccc(-c2ccccc2)cc1)c1ccc(C(=O)OC)cc1 (stereo not given)		10.8% (inactive)
COCCn1c(=O)c(-c2ccc(F)cc2)nc2cnc(Oc3ccccc3)nc21		-37.8% (inactive)
O=C(O)CN(CCOCCOCCN(CC(=O)O)CC(=O)O)CC(=O)O		9.23% (inactive)
CN(C)c1ccccc1CN1CCCN(Cc2ccccc2N(C)C)C1c1ccncc1		-28.5% [at 11.4 µM] (inactive)
COC(=O)c1ccc(Cl)c(NC(=O)c2ccc(-c3ccccc3)cc2)c1		-8.48% (inactive)
CC(C)c1ccc(C(=O)CC2(O)C(=O)N(CN3CCOCC3)c3ccccc32)cc1 (stereo not given)	2.24 µM (active)	
Cc1ccc(CNC(=O)CCc2c(C)nc3ncnn3c2C)cc1	inactive	
COc1ccc(/C=N/NC(=O)c2cccc([N+](=O)[O-])c2)cc1OS(=O)(=O)c1ccc(C)cc1	3.16 µM (active)	
COc1cc2nc(N(C)CCCNC(=O)[C@@H]3CCCO3)nc(N)c2cc1OC		-17.6% [at 25.6 µM] (inactive)
CC1CCCC(C)N1C(=O)c1cc(-c2ccc(Cl)c(Cl)c2)on1 (stereo not given)	11.2 µM (active)	
Clc1ccccc1-c1ccc2ncnc(NC3CCNCC3)c2c1	3.98 µM (active)	
C/C(CCN1CCc2nc(-c3ccccc3)c(-c3ccccc3)cc2C1)=N\OC[C@@H](C)[C@H](OCc1ccccc1)C(C)C	1.58 µM (active)	
O=C(NNC(=O)C1CCCCC1)c1cnccn1		-21.2% (inactive)
COc1cccc(NC(=O)COC(=O)c2c3c(nc4ccccc24)CCC(C)C3)c1 (stereo not given)	3.98 µM (active)	
C=CCNCCCCOc1c(Cl)cc(C)cc1Br	8.91 µM (active)	

— PubChem BioAssay AID1851 (National Center for Advancing Translational Sciences (NCATS), 2009)
